Results published in PubChem BioAssay AID1159580 (chemical genetic matrix, 2015).
Several values for one entry are separate records, joined by “and”; a condition that tells them apart may be missing. Identical values can stand only once. Screen size: about 5,500 compounds; about 2,000 (36%) were called active. Inconclusive results (about 18%) are left out. Rule as the data show it: active = normalized growth mostly below about 0.91 (no sharp cut-off); inconclusive = no clear call, values can overlap the other calls; inactive = mostly above about 0.92. This is one part of the list.

Experiment: chemical genetic growth profiling, strain panel (AID 1159580);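 also: tested at 20 µM; growth read once vehicle control cultures reached saturation at 30 °C; 1 = growth at the plate median or of vehicle wells; lower values mean less growth of the strain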
Settings: S. cerevisiae deletion strains, growth OD

Measured: normalized growth

COC(=O)[C@@H]1OC(=O)C2OC23[C@@]1(C)CCC1[C@]2(C)C(C[C@@H](O)[C@]13C)C(C)(C)[C@H](OC(C)=O)C[C@@H]2OC(C)=O (stereo not given in full)
inactive: locus YAL021C, strain ccr4, hits give low values 1 | locus YAL026C, strain drs2, hits give low values 1.01 | locus YAL030W, strain snc1, hits give low values 1 | locus YBL061C, strain skt5, hits give low values 1 | locus YBR009C, strain hhf1, hits give low values 1.03 | locus YBR021W, strain FUR4, hits give low values 0.993 | locus YBR023C, strain chs3, hits give low values 0.997 | locus YBR171W, strain sec66, hits give low values 0.995 | locus YBR229C, strain ROT2, hits give low values 1.01 | locus YBR231C, strain swc5, hits give low values 1.01 | locus YBR279W, strain paf1, hits give low values 1 | locus YCL011C, strain gbp2, hits give low values 1.01 | locus YCL016C, strain dcc1, hits give low values 1 | locus YCL029C, strain bik1, hits give low values 1.01 | locus YCL069W, strain vba3, hits give low values 0.996 | locus YCR088W, strain abp1, hits give low values 0.991 | locus YDL005C, strain med2, hits give low values 0.987 | locus YDL035C, strain GPR1, hits give low values 1.05 | locus YDL040C, strain nat1, hits give low values 1 | locus YDL074C, strain BRE1, hits give low values 1.06 | locus YDL101C, strain DUN1, hits give low values 1.02 | locus YDL134C, strain PPH21, hits give low values 1.02 | locus YDL185W, strain tfp1, hits give low values 1.01 | locus YDL192W, strain arf1, hits give low values 1.01 | locus YDR001C, strain nth1, hits give low values 0.997 | locus YDR069C, strain doa4, hits give low values 1.01 | locus YDR101C, strain arx1, hits give low values 1.03 | locus YDR137W, strain rgp1, hits give low values 1.03 | locus YDR150W, strain NUM1, hits give low values 1.01 | locus YDR159W, strain sac3, hits give low values 0.985 | locus YDR162C, strain NBP2, hits give low values 1.03 | locus YDR195W, strain ref2 0.988 | locus YDR297W, strain sur2, hits give low values 0.989 | locus YDR318W, strain mcm21, hits give low values 0.995 | locus YDR334W, strain swr1, hits give low values 1 | locus YDR335W, strain msn5, hits give low values 1 | locus YDR388W, hits give low values 1.01 | locus YDR392W, strain spt3, hits give low values 1.01 | locus YDR502C, strain sam2, hits give low values 1 | locus YEL003W, strain gim4, hits give low values 1 | locus YEL037C, strain rad23, hits give low values 1 | locus YEL061C, strain CIN8 (second series), hits give low values 0.986 | locus YEL061C, strain CIN8, hits give low values 1.01 | locus YER015W, strain faa2, hits give low values 0.994 | locus YER016W, strain bim1, hits give low values 1 | locus YER110C, hits give low values 0.995 | locus YER111C, strain swi4, hits give low values 1 | locus YER155C, strain BEM2 (second series), hits give low values 1.01 | locus YER155C, strain BEM2, hits give low values 0.989 | locus YER167W, strain BCK2, hits give low values 1.02 | locus YFR010W, strain ubp6, hits give low values 1.02 | locus YGL078C, strain dbp3, hits give low values 1.01 | locus YGL086W, strain mad1, hits give low values 0.996 | locus YGL167C, strain pmr1, hits give low values 1 | locus YGL173C, strain kem1, hits give low values 1 | locus YGL227W, strain vid30, hits give low values 1.01 | locus YGL240W, strain doc1, hits give low values 1 | locus YGL248W, strain PDE1, hits give low values 1.01 | locus YGL253W, strain hxk2, hits give low values 1.01 | locus YGR135W, strain pre9, hits give low values 0.971 | locus YGR252W, strain gcn5, hits give low values 0.966 | locus YHR013C, strain ard1, hits give low values 0.989 | locus YHR027C, strain rpn1, hits give low values 1 | locus YHR030C, strain SLT2, hits give low values 0.998 | locus YHR079C, strain IRE1 (second series), hits give low values 1 | locus YHR079C, strain IRE1, hits give low values 1.01 | locus YHR094C, strain hxt1, hits give low values 1.01 | locus YHR129C, strain ARP1, hits give low values 0.999 | locus YHR142W, strain chs7, hits give low values 1 | locus YHR200W, strain rpn10, hits give low values 1.01 | locus YIL066C, strain RNR3, hits give low values 1.03 | locus YIL073C, strain SPO22, hits give low values 1.03 | locus YIL125W, strain kgd1, hits give low values 0.997 | locus YIR030C, strain dcg1, hits give low values 0.992 | locus YJL092W, strain hpr5, hits give low values 0.997 | locus YJL095W, strain BCK1 (second series), hits give low values 0.989 | locus YJL095W, strain BCK1, hits give low values 1 and 0.991 | locus YJL115W, strain asf1, hits give low values 0.995 | locus YJL129C, strain trk1, hits give low values 0.995 | locus YJL134W, strain LCB3, hits give low values 1.01 | locus YJL154C, strain vps35, hits give low values 1.01 | locus YJL164C, strain tpk1, hits give low values 1.02 | locus YJL166W, strain qcr8, hits give low values 1.01 | locus YJL168C, strain set2, hits give low values 0.998 | locus YJL187C, strain SWE1 (second series), hits give low values 1 | locus YJL187C, strain SWE1, hits give low values 1.01 | locus YJR066W, strain TOR1, hits give low values 0.913 | locus YKL009W, strain mrt4, hits give low values 0.998 | locus YKL068W, hits give low values 1 | locus YKL085W, strain MDH1 (second series), hits give low values 0.999 | locus YKL085W, strain MDH1, hits give low values 0.999 | locus YKL160W, strain elf1, hits give low values 1 | locus YKL190W, strain CNB1, hits give low values 1.01 | locus YKR001C, strain vps1, hits give low values 1.01 | locus YKR026C, strain gcn3, hits give low values 0.993 | locus YKR091W, strain srl3, hits give low values 0.999 | locus YLL001W, strain dnm1, hits give low values 1.01 | locus YLL026W, hits give low values 0.998 | locus YLL041C, strain sdh2, hits give low values 0.995 | locus YLR027C, strain aat2, hits give low values 1.01 | locus YLR039C, strain RIC1, hits give low values 1.12 | locus YLR058C, strain SHM2, hits give low values 1.02 | locus YLR102C, strain apc9, hits give low values 1 | locus YLR113W, strain HOG1, hits give low values 1.08 | locus YLR221C, strain rsa3, hits give low values 0.999 | locus YLR258W, strain gsy2, hits give low values 1.01 | locus YLR262C, strain YPT6 (second series), hits give low values 0.997 | locus YLR268W, strain sec22, hits give low values 1.02 | locus YLR320W, strain mms22, hits give low values 1 | locus YLR330W, strain CHS5, hits give low values 1.01 | locus YLR342W, strain FKS1, hits give low values 1 | locus YLR357W, strain rsc2, hits give low values 0.969 | locus YLR370C, strain arc18, hits give low values 1.01 | locus YLR371W, strain rom2, hits give low values 0.988 | locus YLR384C, strain iki3, hits give low values 0.988 | locus YLR418C, strain cdc73, hits give low values 0.972 | locus YML016C, strain PPZ1, hits give low values 1.01 | locus YML032C, strain rad52, hits give low values 1.01 | locus YML120C, strain ndi1, hits give low values 0.994 | locus YML124C, strain tub3, hits give low values 0.987 | locus YMR058W, strain fet3, hits give low values 1.01 | locus YMR078C, strain ctf18, hits give low values 1 | locus YMR125W, strain sto1, hits give low values 0.987 | locus YMR129W, hits give low values 0.996 | locus YMR205C, strain PFK2, hits give low values 1.01 | locus YMR223W, strain ubp8, hits give low values 0.985 | locus YMR231W, strain pep5, hits give low values 0.994 | locus YMR307W, strain GAS1, hits give low values 0.996 | locus YNL067W, strain RPL9B, hits give low values 1.01 | locus YNL071W, strain lat1, hits give low values 0.997 | locus YNL183C, strain NPR1, hits give low values 0.95 | locus YNL209W, strain ssb2, hits give low values 1.01 | locus YNL233W, strain BNI4, hits give low values 1.01 | locus YNL248C, strain rpa49, hits give low values 0.997 | locus YNL250W, strain rad50, hits give low values 1 | locus YNL271C, strain bni1, hits give low values 1.01 | locus YNL298W, strain CLA4, hits give low values 1.01 | locus YNL307C, strain MCK1, hits give low values 1.01 | locus YNL322C, strain KRE1 (second series), hits give low values 0.998 | locus YNL322C, strain KRE1, hits give low values 1.02 | locus YNR049C, strain mso1, hits give low values 0.988 | locus YNR052C, strain pop2, hits give low values 0.996 | locus YOL012C, strain htz1 0.946 | locus YOL147C, strain pex11, hits give low values 0.998 | locus YOR001W, strain rrp6, hits give low values 1.03 | locus YOR061W, strain CKA2, hits give low values 1.02 | locus YOR069W, strain VPS5, hits give low values 1.01 | locus YOR070C, strain gyp1, hits give low values 1 | locus YOR080W, strain dia2, hits give low values 1.01 | locus YOR083W, strain WHI5, hits give low values 1 | locus YOR106W, strain vam3, hits give low values 1.02 | locus YOR136W, strain idh2, hits give low values 0.989 | locus YOR144C, strain elg1, hits give low values 1.01 | locus YOR184W, strain ser1, hits give low values 1.01 | locus YOR231W, strain MKK1, hits give low values 1.01 | locus YOR265W, strain rbl2, hits give low values 0.983 | locus YOR270C, strain vph1, hits give low values 1.02 | locus YOR290C, strain snf2, hits give low values 1 | locus YOR316C, strain cot1, hits give low values 1 | locus YPL051W, strain arl3, hits give low values 1.01 | locus YPL055C, strain LGE1, hits give low values 1.03 | locus YPL078C, strain atp4, hits give low values 1.01 | locus YPL106C, strain sse1, hits give low values 0.999 | locus YPL240C, strain hsp82, hits give low values 1 | locus YPL256C, strain CLN2, hits give low values 1.01 | locus YPR119W, strain clb2, hits give low values 1 | locus YPR141C, strain kar3, hits give low values 1 | locus YPR163C, strain tif3, hits give low values 1.01 | locus YPR167C, strain met16, hits give low values 1 | strain wtn01, hits give low values 1
